Source: PubChem BioAssay AID2661 (Broad Institute, 2010)
The campaign covered roughly 320,000 compounds. About 240 (0.075%) were called active. Shown is part of a subset that was picked to be rich in actives. A number with no mark means an inactive call.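 Rule for the calls: active = inhibition at or above 25%, using the most active replicate where run in duplicate; inactive = inhibition below 25%.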

molecular target: Serine/threonine-protein kinase 33 (Homo sapiens) (UniProt Q9BYT3); experiment: STK33 phosphorylation of MBP blockers – biochemical, ADP-Glo luminescence, homogeneous, cell-free, primary screen (AID 2661); settings: purified STK33, MBP phosphorylation, at 10 µM, stronger effect = higher value
Sequence (Q9BYT3 whole entry, looked up): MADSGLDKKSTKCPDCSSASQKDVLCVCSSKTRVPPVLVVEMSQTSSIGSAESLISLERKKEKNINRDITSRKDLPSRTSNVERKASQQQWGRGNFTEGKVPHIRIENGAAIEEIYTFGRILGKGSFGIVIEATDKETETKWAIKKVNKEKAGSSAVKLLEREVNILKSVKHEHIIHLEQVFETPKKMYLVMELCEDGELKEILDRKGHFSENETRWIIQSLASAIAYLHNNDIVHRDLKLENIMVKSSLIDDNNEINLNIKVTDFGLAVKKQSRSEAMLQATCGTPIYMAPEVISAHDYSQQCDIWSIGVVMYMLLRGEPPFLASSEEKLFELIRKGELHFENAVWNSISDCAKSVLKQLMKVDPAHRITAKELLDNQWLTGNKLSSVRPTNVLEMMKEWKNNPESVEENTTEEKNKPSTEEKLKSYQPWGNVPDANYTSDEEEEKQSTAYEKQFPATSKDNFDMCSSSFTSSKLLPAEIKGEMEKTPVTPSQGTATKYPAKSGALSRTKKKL

Row | SMILES | inhibition
1 | CCOC(=O)[C@@H]1[C@H]2COc3ccc(Br)cc3[C@H]2N2C(=O)N(c3ccc(C)cc3)C(=O)[C@@]12C | -0.0883%
2 | CCOc1cc(/C=C2\SC(N3CCCC(C)C3)=NC2=O)ccc1O (centres undefined) | 26.4% (active)
3 | Cc1ccc(C)c(NC(=O)COC(=O)c2nn(C)c(=O)c3ccccc23)c1 | 0.213%
4 | COc1ccc(CNc2nc(NCc3ccc(OC)cc3)c3ncn(C4CCCC4)c3n2)cc1 | -0.00506%
5 | C=CCC[C@H](Cc1ccc(F)cc1)C(=O)OC[C@@H](Cc1c[nH]c2ccccc12)NC(=O)[C@H](CC=C)CC(=O)N[C@H](CO)Cc1ccccc1 | -0.577%
6 | COc1ccc(-c2c(C#Cc3ccsc3)c3cc(-c4ccc(CN5CCOCC5)cc4)ccc3n2C)cc1 | -0.0231%
7 | COc1ccc(C2=Nn3c(nnc3-c3ccccc3OC)SC2)cc1OC1CCCC1 | 0.928%
8 | CN(Cc1ccc(F)cc1)C(=O)CN1C(=O)c2ccccc2S1(=O)=O | -1.27%
9 | Cn1c(N)c(C(=O)COC(=O)c2cccc(S(=O)(=O)N3CCOCC3)c2)c(=O)n(C)c1=O | -0.402%
10 | COc1ccc2[nH]c(C(=O)N/N=C/c3cc(OC)c(OC)c(OC)c3)cc2c1 | 2.65%
11 | COc1cccc2sc3cc(NCC[C@@H]4CCCN4C)ccc3c(=O)c12 | 4.13%
12 | O=C(Cn1cnc2c(OCc3ccccc3)ncnc21)NCc1nc2ccccc2[nH]1 | 0.0433%
13 | O=C(COC(=O)c1ccc(F)cc1)NCC1COc2ccccc2O1 (centres undefined) | -0.961%
14 | COc1ccc(S(=O)(=O)N2CCN(CC(=O)N3CCOCC3)CC2)cc1OC | -0.603%
15 | NS(=O)(=O)c1ccc(CNC(=S)NC(=O)c2ccco2)cc1 | -0.0738%
16 | Cc1ccc(C2(C)NC(=O)N(CC(=O)N3CC(=O)Nc4ccccc43)C2=O)cc1 (centres undefined) | -1.43%
17 | CC(C#N)OC(=O)c1cccnc1SCC(=O)Nc1ccc2c(c1)OCO2 (centres undefined) | 0.605%
18 | COc1ccccc1N=Cc1c(O)c2ccccc2oc1=O | -1.49%
19 | O=C(COC(=O)c1cccnc1Cl)NC(=O)NC1CCCCC1 | -0.374%
20 | CC(NC(=O)COC(=O)CCC(=O)c1ccc(Cl)cc1)c1ccccc1 (centres undefined) | 0.0433%
21 | O=C(CN1C(=O)NC2(CCCCCC2)C1=O)Nc1ccc([N+](=O)[O-])cc1 | -2.25%
22 | Cc1ccc(C)c(NC(=O)CN(C)C(=O)COc2ccc3ccccc3c2)c1 | -0.402%
23 | CCOC(=O)[C@H]1[C@H]2COc3cc(OC)ccc3[C@@H]2N2C(=O)CN(Cc3ccc(Cl)cc3)C(=O)[C@@]12C | 0.914%
24 | O=C(COC(=O)c1ccc2c(c1)OCCO2)NCc1ccccc1Cl | 0.627%
25 | CC1CCN(C2=NC(=O)/C(=C/c3ccc(O)cc3)S2)CC1 | 25.8% (active)
26 | O=C(NCc1ccc2c(c1)OCO2)c1cc([N+](=O)[O-])ccc1N1CCOCC1 | 0.302%
27 | CCC(CO)Oc1cc(NCc2ccccc2)c2ncn(C3CCCC3)c2c1 (centres undefined) | 3.27%

Row | SMILES | inhibition
28 | COc1ccc2nc3n(c(=O)c2c1)-c1cc(C)ccc1C(=O)NC3Cc1ccc(O)cc1 (centres undefined) | -0.57%
29 | Fc1ccc2cnc(-c3ccccc3)cc2c1 | -0.562%
30 | O=C(CSc1nccn1-c1cccc(F)c1)NC1CCCC1 | 0.473%
31 | O=C(CCc1ccc(S(=O)(=O)N2CCOCC2)cc1)OCC(=O)c1ccc(Br)cc1 | 2.88%
32 | O=C(COC(=O)c1cccnc1Cl)NC12CC3CC(CC(C3)C1)C2 | -1.76%
33 | O=C1CCC/C=C\C[C@@H](CC(=O)N(CCO)Cc2ccccc2)C(=O)NCCO1 | -0.894%
34 | Cn1cncc1C#Cc1c(-c2ccsc2)sc2ccccc12 | 0.202%
35 | COCCN(CCOC)S(=O)(=O)NC[C@H]1O[C@@H](n2cnc3c(N)ncnc32)[C@H](O)[C@@H]1O | -0.284%
36 | COc1ccc(C(=O)Nc2cc(S(=O)(=O)N3CCCC3)ccc2Cl)cc1 | 0.138%
37 | COc1ccccc1C(=O)OCC(=O)Nc1cccc(S(=O)(=O)NC2=NCCCCC2)c1 | -2.03%
38 | COc1ccc2sc(-c3ccc(S(C)(=O)=O)cc3)c(-c3ccc(C(N)=O)cc3)c2c1 | 0.996%
39 | C=CC[C@H](CC(=O)N(CCO)Cc1ccccc1)C(=O)N[C@@H](COC(=O)[C@@H](CC=C)Cc1ccc(F)cc1)Cc1ccccc1 | -2.76%
40 | Cc1ccc(CNC(=O)COC(=O)C2CCC2)cc1 | -0.167%
41 | COc1ccc(S(=O)(=O)N2CCOCC2)cc1NC(=O)CSc1nnc(NC2CC2)s1 | -0.646%
42 | COc1cc(OC)cc(C(=O)NNC(=O)Cc2cccs2)c1 | -0.657%
43 | COc1ccc2sc(-c3ccc(S(C)(=O)=O)cc3)c(C#Cc3cncn3C)c2c1 | -0.341%
44 | COc1cc(/C=C/C(=O)OCC(=O)NCCCc2ccccc2)ccc1O | -0.517%
45 | Cc1ccc(S(=O)(=O)N2CCCCC2)cc1NC(=O)CCNC(=O)c1ccccc1 | -0.0957%
46 | CSCCC1NC(=O)N(CC(=O)Nc2cccc(S(=O)(=O)N3CCCCCC3)c2)C1=O (centres undefined) | -1.42%
47 | Cc1cc(C)nc(N/N=C/c2ccc([N+](=O)[O-])o2)n1 | 0.179%
48 | OCCCNc1nccc(-c2cc(Nc3cccc(Cl)c3)ncn2)n1 | 5.41%
49 | CCc1cccc(CC)c1NC(=S)Nc1ccc2cn[nH]c2c1 | 24.8%
50 | COc1ccc(C(=O)COC(=O)c2c(C)noc2C)cc1Cl | 0.472%
51 | CCOc1ccc(Br)cc1S(=O)(=O)Nc1ccc(S(=O)(=O)Nc2cc(C)on2)cc1 | -0.663%
52 | O=C1CC2(CCCC2)C(=O)N1CN1CCN(S(=O)(=O)c2ccc(F)cc2F)CC1 | 0.0533%
53 | CC(C)Cn1c(SCC(=O)Nc2ccc(Cl)cc2F)nc(O)cc1=O | -0.953%
54 | Cc1noc(C)c1C(=O)OC(C)C(=O)Nc1ccc2c(c1)OCO2 (centres undefined) | -2.76%

Row | SMILES | inhibition
55 | COc1ccccc1C(=O)COC(=O)COc1ccc(C#N)cc1 | 5.03%
56 | CCCc1cc(=O)[nH]c(SCC(=O)Nc2ccc(S(=O)(=O)N3CCCC3)cc2)n1 | -1.05%
57 | COc1ccc(N=Cc2c(O)[nH]c3ccccc23)cc1OC | 52.5% (active)
58 | CC(C)n1cnc2c(NCc3ccccc3)cc(N[C@@H](CO)Cc3ccccc3)cc21 | 0.0472%
59 | COc1cc(C=NNC(=O)c2cccnc2)ccc1OC(=O)c1ccccc1F | -0.897%
60 | NC(=O)Nc1ccc(C(=O)OCC(=O)NC2CCCc3ccccc32)cc1 (centres undefined) | -0.0928%
61 | CC1CN(C(=O)c2ccc([N+](=O)[O-])s2)CC(C)O1 (centres undefined) | -2.19%
62 | O=S(=O)(Nc1ncnc2sccc12)c1cccc(F)c1 | -0.694%
63 | C=CCC[C@@H](Cc1ccc(F)cc1)C(=O)OC[C@H](Cc1c[nH]c2ccccc12)NC(=O)[C@@H](CC=C)CC(=O)N(CCO)Cc1ccccc1 | -0.461%
64 | Cc1cccc(NC(=S)Nc2ccc3cn[nH]c3c2)c1 | 11.6%
65 | CC(C)n1cnc2c(Nc3cccc(Cl)c3)nc(N(CCO)CCCO)nc21 | 55.5% (active)
66 | O=C(NNC(=O)c1ccc(Cl)nc1)c1ccc(Br)cc1 | -0.906%
67 | CC(OC(=O)c1ccc(Cl)cc1O)C(=O)NCCC1=CCCCC1 (centres undefined) | -0.652%
68 | CC(C)C[C@H](CO)Nc1nc(N(C)c2cccc(Cl)c2)c2ncn(C(C)C)c2n1 | -0.739%
69 | CC1CCCCC1NCC(=O)Nc1ccccc1C(=O)Nc1ccccc1 (centres undefined) | 0.481%
70 | Cn1nnnc1SCC(=O)Nc1sccc1C(N)=O | 0.459%
71 | CN(CCc1ccccc1)C(=O)c1cccc(NC(=O)Cc2ccc([N+](=O)[O-])cc2)c1 | 0.236%
72 | COc1cccc(NC(=O)COc2cccnc2[N+](=O)[O-])c1 | -0.0978%
73 | Cc1ccc(S(=O)(=O)Nc2ccc(F)c(S(=O)(=O)N3CCOCC3)c2)cc1 | -2.74%
74 | COc1ccc(Cl)cc1NC(=O)COC(=O)c1ccc(Br)o1 | -0.284%
75 | CCN(c1ccccc1)S(=O)(=O)c1ccc(C(=O)Nc2ccccc2OC)cc1 | -0.186%
76 | CC1CCN(C2=NC(=O)/C(=C/c3cn[nH]c3-c3ccccc3)S2)CC1 | 0.902%
77 | O=C(Nc1ccccc1-c1nnn(CC(=O)N2CCN(c3ccccc3)CC2)n1)c1cccs1 | -0.118%
78 | O=C(N[C@@H]1C/C=C\C[C@@H](CC(=O)N(CCO)Cc2ccccc2)C(=O)N[C@H](Cc2ccccc2)COC1=O)OCC1c2ccccc2-c2ccccc21 | -2.32%
79 | C[C@H](CO)N1C[C@H](C)[C@H](CN(C)C(=O)Nc2ccc(C(F)(F)F)cc2)Oc2c(NC(=O)c3ccncc3)cccc2C1=O | -1.64%
